# According to PMC4552634, “A New Set of Chemical Starting Points with Plasmodium falciparum Transmission-Blocking Potential for Antimalarial Drug Discovery” (PLoS ONE, 2015):
# The campaign covered roughly 13,000 compounds. About 3,200 (25%) showed an effect of 50% or more. The list shows a part of the results.
# System: P. falciparum stage V gametocytes
# Design: BacTiter-Glo ATP luminescence viability of purified stage V gametocytes in 384-well plates, per cent inhibition versus DMSO
# Settings: 48 h, 5 µM; inhibitor
row,SMILES,% Inhibition [%]
1,O=S(=O)(Nc1cccc(CCN2CCC(N3CCCCC3)CC2)c1)c1ccc(-c2ccccc2)cc1 [TCMDC-134071],47.75
2,CCc1c(C(=O)NC2CCC(N3CCC(c4ccccc4OC)CC3)CC2)[nH]c2ccc(Br)cc12 (stereo not drawn) [TCMDC-133499],-52.27
3,CCCCNC(=O)c1cc(CNC2CCCCC2)ccc1-c1cccc(CNCc2ccc(-c3ccccc3)cc2)c1 [TCMDC-139614],92.13
4,Fc1ccc2[nH]c(-c3ccccc3)nc2c1CN1CCC(N2CCCC2)CC1 [TCMDC-136310],4.53
5,CCC(=O)NC(c1ccco1)c1cc(Cl)c2cccnc2c1O (stereo not shown) [TCMDC-123650],-55.25
6,Oc1ccc(-c2cc(COc3ccccc3C(F)(F)F)c(C3=CCNCC3)cc2COc2ccccc2C(F)(F)F)cc1 [TCMDC-134520],89.52
7,CC(C)(NCc1ncc[nH]1)c1nc(-c2ccc(Cl)c(O)c2)c(-c2ccncc2)[nH]1 [TCMDC-140686],-7.541
8,Nc1nc(N)c2c(Oc3ccc(Cl)c(Cl)c3)cccc2n1 [TCMDC-137740],-61.22
9,FC(F)(F)c1cccc(CNCCCCCNCc2ccc(Cl)cc2)c1 [TCMDC-140403],31.4
10,Cc1nc(-c2nc(NCc3ccncc3)ncc2-c2ccsc2)sc1C [TCMDC-125359],15.84
11,CC(CNC1CCN(CCn2c(=O)ccc3ccc(F)cc32)CC1)c1ccccc1 (stereo not shown) [TCMDC-135136],3.185
12,Cc1ccc2[nH]ncc2c1N(CC1CCCCC1)c1ccnc(Nc2ccc(OCC(O)CN3CC=CCC3)cc2)n1 (stereo not shown) [TCMDC-138794],108.6
13,O=C(Cn1c(CCc2cccc(F)c2F)nc(=O)c2ccccc21)N(CCN1CCCC1)Cc1ccc(-c2ccc(C(F)(F)F)cc2)cc1 [TCMDC-141059],66.66
14,COc1cc(NC(=O)c2cccc([N+](=O)[O-])c2)cc(S(=O)(=O)c2ccc(Cl)cc2)c1 [TCMDC-124901],21.63
15,CC1(C)C=C(c2ccncc2)c2cc(Cl)ccc2O1 [TCMDC-131771],-9.955
16,Nc1nc(N)c2c(CCc3ccc4ccccc4c3)cccc2n1 [TCMDC-141975],-16.21
17,COc1ccc(CNC2Cc3ccccc3C2)cc1-c1ccc(S(=O)(=O)NCCc2ccccn2)s1 [TCMDC-132255],98.81
18,O=C1C[C@@H]([S+]([O-])Cc2nccs2)N1CCOCCCCCCc1ccc(Cl)cc1 (stereo partly shown) [TCMDC-139269],27.24
19,COc1cccc(NC(=O)c2ccc(NCCCN3CC(C)CC(C)C3)c([N+](=O)[O-])c2)c1 (stereo not drawn) [TCMDC-125689],53.82
20,CCCCCCCc1cc(O)c2c3c(c(=O)oc2c1)CN(C)CC3 [TCMDC-124145],8.32
21,CCOC(=O)c1cc(C(=O)NCCCCN2CCC(c3ccc4c(c3OC)CCCC4)CC2)ccc1-c1ccc(C(F)(F)F)cc1 [TCMDC-138739],73.05
22,Nc1c(-c2ccc(C(=O)NCCNCc3ccccc3)cc2)cnn1-c1ccc(C(F)(F)F)cc1 [TCMDC-136660],12.46
23,N#Cc1ccc(-c2ccc3nc(N4CCCN(C5CCC5)CC4)ccc3c2)cc1 [TCMDC-136368],18.23
24,CC(C)(Oc1ccc(Cl)cc1)C(=O)NCCC1CCN(CCCCCNC(=O)/C=C/c2ccc(Cl)c(Cl)c2)CC1 [TCMDC-140004],87.45

row,SMILES,% Inhibition [%]
1,O=C(/C=C/c1ccc(Cl)c(Cl)c1)NCCCCCN1CCN(C(=O)Nc2ccc(OC(F)F)cc2)CC1 [TCMDC-135733],4.05
2,CCN(CC)/C(=N/C(=N)NCc1ccc(Cl)cc1Cl)NCCCCCCN/C(=N\C(=N)NCc1ccc(Cl)cc1Cl)N(CC)CC [TCMDC-131819],120
3,Clc1cccc(C=NNc2nc(Nc3ccccc3)nc(Nc3ccccc3)n2)c1 [TCMDC-125798],24.55
4,O=c1cc(NCCCNCc2ccc(Cl)c(Cl)c2)[nH]c2ccc(Oc3ccccc3)cc12 [TCMDC-139409],3.988
5,COc1cc(CCNc2nc(NCc3ccccc3-c3ccccc3)nc(N3CCC(N)CC3)n2)ccc1O [TCMDC-133443],10.19
6,O=C(Nc1cc(F)cc(F)c1)N[C@H]1CCN(CCCCCNC(=O)C2CC2c2ccc(Cl)c(Cl)c2)C1 (stereo partly shown) [TCMDC-136263],23.53
7,Cc1cccc2[nH]c(-c3ccc(-c4cccc(CNCCc5ccncc5)c4)cc3)nc12 [TCMDC-132850],-15.09
8,COc1ccccc1-c1ccc2nnc(SCC(=O)Nc3ccc4c(c3)OCCO4)n2n1 [TCMDC-124319],10.92
9,CCn1c(CN2CCC(C)CC2)nc2cc(NC(=O)c3cccs3)ccc21 [TCMDC-124730],-26.92
10,Cc1cc(C(=O)CSc2nc3ccccc3n2-c2ccccc2)c(C)n1C1CCS(=O)(=O)C1 (stereo not drawn) [TCMDC-124855],-17.36
11,OC(CNc1ccnc(Nc2ccc(Cl)cc2)n1)c1ccc(C(F)(F)F)cc1 (stereo not drawn) [TCMDC-136597],-19.72
12,Cc1cc(N[C@@H](Cc2ccccc2)C(=O)NCCOc2ccccc2)nc(NCC2CCCCC2)n1 [TCMDC-134933],-5.307
13,O=C(/C=C/c1ccc(Cl)c(Cl)c1)N1CCC(CN2CCC(c3c(Br)[nH]c4ccccc34)CC2)CC1 [TCMDC-140652],-44.15
14,Nc1nc(N)c2cc(N(Cc3ccccc3)Cc3ccccc3)ccc2n1 [TCMDC-137850],-9.254
15,CC(=O)Nc1ccc(CN2CCCN(c3cc(NC(=O)c4cccc(C)c4)ccn3)CC2)cc1 [TCMDC-134980],8.133
16,O=C(NC(c1ccccc1)c1ccc2cccnc2c1O)c1ccccc1 (stereo not shown) [TCMDC-123701],103.7
17,OC(CNc1ccnc(Nc2cccc(OCCCN3CCOCC3)c2)n1)c1ccccc1 (stereo not drawn) [TCMDC-136465],23.11
18,Cc1cc(=O)c(-c2ccc(Oc3ccc(C(F)(F)F)cc3)cc2)c(C)n1O [TCMDC-138136],12.43
19,NS(=O)(=O)NCCCN1CCN(c2ccccc2)CC1 [TCMDC-141997],27.05
20,CNC(=O)c1ccccc1Nc1nc(Nc2ccc(C(=O)O)cc2)ncc1Cl [TCMDC-133803],-5.909
21,Cc1[nH]c(C)c(-c2ccc(Oc3ccc(C(F)(F)F)cc3)cc2)c(=O)c1Br [TCMDC-137406],68.39
22,CC(Cc1ccc(NC(=O)CCCc2ccccc2)cc1)NCCc1cccc(Cl)c1 (stereo not drawn) [TCMDC-139883],22.17
23,CCCc1nc2c(N3CCCN(C(=O)NC4CCCCC4)CC3)cccc2n1Cc1ccccn1 [TCMDC-134632],-23.2
24,O=C(Nc1ccccc1)Nc1cccc(-c2nn3c(OCC4CCCCN4)cccc3c2-c2ccncc2)c1 (stereo not shown) [TCMDC-135465],63.4

row,SMILES,% Inhibition [%]
1,Cc1ccc(CN(Cc2ccc(C(=O)N(C)C)cc2)Cc2ccc3c(c2)OCCO3)cc1C [TCMDC-136617],24.15
2,CC(C)CNCc1cccc(-c2cccc(CN(CCN(C)C)C(=O)NCCc3ccccc3)c2)c1 [TCMDC-140620],102.4
3,CN(CCN(C)CC(O)c1ccc(Cl)c(Cl)c1)CC(O)c1ccc(Cl)c(Cl)c1 (stereo not drawn) [TCMDC-141988],-33.12
4,CCCNC(=O)c1cncc(-c2ccc(CNCCCc3ccccc3)cc2)c1 [TCMDC-134248],11.91
5,CC(C)c1ccc(NC(=O)NCCCC2CCCN(CCCCCNC(=O)/C=C/c3ccc(Cl)c(Cl)c3)C2)cc1 (stereo not shown) [TCMDC-139515],38.89
6,CN(C)c1ccc(Br)c(Br)c1 [TCMDC-137228],-4.164
7,Cc1cc(OCC2CCCO2)c2cc(NC(=O)C(=O)Nc3ccc4nc(C)cc(OCC5CCCO5)c4c3)ccc2n1 (stereo not shown) [TCMDC-139970],-0.178
8,Cc1cccc2nc(-c3ccc(-c4ccc(CN5CCC(C(N)=O)CC5)cc4)cc3)[nH]c12.O=C(O)C(F)(F)F [TCMDC-132688],10.12
9,CCOc1cc(Br)c(C(C)NC(=O)c2cccc(OC)c2)cc1OCC (stereo not shown) [TCMDC-123742],47.1
10,CC1(C)N=C(N)N=C(N)N1OCc1ccc2c(c1)OCO2 [TCMDC-131581],47.46
11,S=C(NCCN1CCOCC1)Nc1ccccc1 [TCMDC-123845],-18.32
12,O=C(NCc1cccc2ccccc12)C(c1cc2ccccc2o1)N1CCN(C(c2ccccc2)c2ccccc2)CC1 (stereo not shown) [TCMDC-141007],25.05
13,CCCCCCc1cnc2nc(N)nc(N)c2c1C [TCMDC-138065],8.256
14,COc1ccc2nccc([C@@H](O)CN3CCC(NCc4cc5oc(=O)[nH]c5cc4Cl)CC3)c2c1 [TCMDC-141121],-3.584
15,CCCN(CCC)C(=O)c1cc(C(=O)N[C@@H](Cc2ccccc2)[C@H](O)CNC2CC2)cc(N2CCCCS2(=O)=O)c1 [TCMDC-138892],8.102
16,O=C(Nc1ccc(C(F)(F)F)cc1)NC1CCN(c2ccnc3cc(Cl)ccc23)C1 (stereo not shown) [TCMDC-133405],-22.97
17,COc1ccc(-c2ccc([N+](=O)[O-])cc2C(=O)NCC(C)Oc2ccc(C(F)(F)F)cc2)cc1 (stereo not shown) [TCMDC-132304],94.55
18,COc1ccc2nccc([C@@H](O)CN3CCC(NC(=O)/C=C/c4cc(F)cc(Br)c4)CC3)c2c1 [TCMDC-141031],-7.765
19,Cc1cc(CN2CC[C@H](NC(=O)c3ccc(Cl)c(Cl)c3)C2)ccc1OCCN1CCNCC1 [TCMDC-140280],58.57
20,CCCC(C)Nc1nc(C)cc(N[C@@H](Cc2ccccc2)C(=O)NCc2cccc(F)c2)n1 (stereo partly drawn) [TCMDC-134764],-38.43
21,COc1ccc(NC(=O)CCNc2ccnc(NCCc3ccc(F)cc3)n2)cc1 [TCMDC-134823],38.74
22,COc1cccc(Nc2nc(C)cc(NC3CCN(Cc4ccccc4)CC3)n2)c1 [TCMDC-134022],-46.19
